Molecules are shown by their SMILES. Hit rate of the full screen: of about 290,000 compounds, about 2,100 (0.72%) were called active. About 4% were inconclusive and are not listed. The call rests on the fitted dose curve; in most records, active means well fitted inhibition curve with a large enough effect; inconclusive means small, poorly fitted or top-dose-only effect, or effect the other way; inactive means flat fitted curve, though single readings scatter. The entries come from a sample that favours actives as a whole. A call without a number means that no potency is given here.
Potency means the concentration at half of the fitted maximal effect.

The target of the test is Fructose-bisphosphate aldolase (Giardia intestinalis (strain ATCC 50803 / WB clone C6)) (UniProt A8B2U2). In words: qHTS Assay for Inhibitors of Fructose-1,6-bisphosphate Aldolase from Giardia Lamblia. Further: nearly all actives have a fitted effect of over 55% in size. The following applies: purified Giardia FBPA; series mostly up to 59.6 µM. Put shortly: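 40 nM FBPA preincubated 10 min at RT with compound (up to 57.5 uM final), then substrate plus GAPDH/TPI/NAD/arsenate coupling and diaphorase/resazurin added. Fluorescence read after 20 min at RT, 525/598 nm.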
Chain of Fructose-bisphosphate aldolase (Giardia intestinalis (strain ATCC 50803 / WB clone C6)) (A8B2U2 whole entry, looked up): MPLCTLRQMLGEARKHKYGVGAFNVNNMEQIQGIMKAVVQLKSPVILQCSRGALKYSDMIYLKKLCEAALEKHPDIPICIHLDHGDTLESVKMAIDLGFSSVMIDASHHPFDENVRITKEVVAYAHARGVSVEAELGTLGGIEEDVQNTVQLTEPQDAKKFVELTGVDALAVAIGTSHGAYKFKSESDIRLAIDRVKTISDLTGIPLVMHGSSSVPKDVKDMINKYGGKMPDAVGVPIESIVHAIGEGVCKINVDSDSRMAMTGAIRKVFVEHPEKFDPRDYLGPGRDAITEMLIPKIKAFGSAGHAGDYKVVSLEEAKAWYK
Background: In qHTS, concentration-response curves come from the screen itself.
As to `CSc1ccc(S(=O)(=O)N2CCC(C(=O)NCCc3ccccc3)CC2)cc1`, the Potency result was “inactive”. With `CCCC1=Nc2cc(C(=O)NCCN3CCCC3)ccc2Sc2ccccc21` the entry was “inactive”; with `COc1ccccc1-c1nnc(NC(=O)c2ccc3ncsc3c2)o1`, “inactive”. The result for `CCOc1ccc(OCC)c(NC(=O)CCS(=O)(=O)c2ccc(C)cc2)c1` reads “inactive”. The result for `COc1ccccc1CN1CC2(CCN(S(=O)(=O)c3ccccc3)CC2)C1` reads “inactive”.

Turning to `Cn1c(SCC(=O)N/N=C/c2ccc(O)c(O)c2)nc2ccccc21`, the Potency result was “inactive”. The result for `COc1cc(CN2CCN(Cc3ccc(C)cc3)CC2)c([N+](=O)[O-])cc1OC` reads 5.61 µM (active); that for `COc1ccccc1NC(=O)N1C[C@@H]2C[C@@H](C1)c1cccc(=O)n1C2`, “inactive”. The result for `O=C(COC(=O)Cc1ccc(F)cc1)Nc1cc(S(=O)(=O)N2CCOCC2)ccc1N1CCCC1` reads “inactive”; that for `Cn1c(=O)n(C)c2cc(S(=O)(=O)Nc3ccc(F)cc3)ccc21`, “inactive”; that for `COc1ccc(CNC(=O)[C@H](Cc2c[nH]c3ccccc23)NC(C)=O)cc1OC`, “inactive”. With `CCCc1nc2ccccc2c(=O)n1NC(=O)c1c(O)c2ccccc2[nH]c1=O` the entry was “inactive”; with `COC(=O)c1ccccc1NC(=O)C1CCN(C(=O)N2CCOc3ccccc32)CC1`, “inactive”; with `Cc1nnc(SCC2=C(C(=O)O)N3C(=O)C(NC(=O)Cn4nc(C)c(Cl)c4C)C3SC2)s1` (configuration not stated), 22.3 µM (active). Take `Cn1c(CCN2CCCC2)nc2cc(NS(=O)(=O)c3ccccc3)ccc21`: the Potency result was “inactive”. With `COc1ccc(NC(=O)c2cc(-c3cc(OC)c(OC)c(OC)c3)nc3ccccc23)c(OC)c1` the entry was “inactive”; with `CCN1CCN(C(=O)C2CCCN(S(=O)(=O)c3ccc(OC)c(OC)c3)C2)CC1` (configuration not stated), “inactive”; with `CCOCCOC(=O)C1=C(C)NC(=O)NC1c1ccc2c(c1)OCO2` (configuration not stated), “inactive”.

For `CSc1nnc(C2CCCN(CC(=O)Nc3ccccc3N3CCOCC3)C2)n1C(C)C` (configuration not stated), the Potency entry is “inactive”. As to `COc1ccccc1/C=N/N1CCN(Cc2ccccc2Cl)CC1`, the Potency result was “inactive”. Take `CN(Cc1ccccc1)C(=O)c1cccc(C(=O)N(C)Cc2ccccc2)c1`: the Potency result is “inactive”. The result for `Cc1cc(C)n(-c2ccc(Cl)c(C(=O)O)n2)n1` reads 15.8 µM (active); that for `C/C(=N\NC(=O)c1cccc([N+](=O)[O-])c1)c1cccnc1`, “inactive”.

`CC(=O)c1ccc(N2CCN(S(=O)(=O)c3ccc4c(c3)CC(=O)N4C)CC2)cc1`: the Potency result was “inactive”. `CN1C(=O)/C(=C\c2ccc(-c3ccccc3)o2)SC1=S`: the Potency was 4.46 µM (active). `COc1ccc(S(=O)(=O)NCCc2c[nH]c3ccccc23)cc1OC`: the Potency entry is “inactive”. `O=C(O)c1c(NC(=O)N2CCCC2)sc2c1CCCC2`: the Potency result was “inactive”.

As for `C/C(=N\NC(=O)c1cccnc1)c1ccc(-c2ccccc2)cc1`, the Potency result is “inactive”. The result for `C=CCCN(C(Cc1ccccc1)C(=O)OC)S(=O)(=O)c1cc(Br)ccc1Br` (configuration not stated) reads “inactive”; that for `Cc1cc(F)ccc1NC(=S)NCCc1ccccc1`, “inactive”. With `C=CCNC(=S)N/N=C/c1ccc(C)s1`, the Potency result was “inactive”. On to `COc1ccccc1CC(=O)Nc1ccc(S(=O)(=O)N2CCCC2)cc1`, for which the Potency entry is “inactive”. Consider `CSc1ccccc1NC(=O)c1ccc2c(c1)CCN2S(C)(=O)=O`, for which the Potency entry was “inactive”. With `S=C(c1ccccc1)N1CCCC1` the entry was “inactive”. The result for `OCCN1CCN(C(=S)c2ccc(-c3ccccc3)cc2)CC1` reads 11.2 µM (active); that for `CN=C1S/C(=C\c2ccc(Sc3ccc(Cl)cc3)o2)C(=O)N1C`, “inactive”; that for `COc1ccc(NC(=O)c2nc(-n3nc(C)cc3C)ccc2Cl)cc1Cl`, “inactive”. `Cn1c(CCCOc2ccc(Cl)cc2Cl)n[nH]c1=S`: the Potency result is “inactive”. With `c1ccc2c(c1)CCc1snnc1-2` the entry was “inactive”; with `CC[C@]1(c2ccccc2OC)C(=O)N(C(=O)OC)N1C(=O)OC`, “inactive”. With `COc1cc(OC)c(C(=S)N2CCCC2)cc1OC` the entry was “inactive”. The result for `CC1C(=O)N(Cc2ccccc2)c2ccccc2N1C(=O)c1ccccc1` (configuration not stated) reads “inactive”. For the compound `Cc1ccc(SCCSc2ncccn2)cc1`, the Potency result was “inactive”. Consider `CCCc1nc2ccccc2c(=O)n1/N=C/c1ccc(O)c(O)c1`, for which the Potency was 2.51 µM (active). On to `Cc1cc(C)n(-c2ccc3nncn3n2)n1`, for which the Potency result was “inactive”. The result for `Oc1cc(O)c2c(c1)OC(c1ccc(O)c(O)c1)C(O)C2` (configuration not stated) reads 9.98 µM (active). As for `Cc1ccc(CNC(=O)C2CCCN2S(=O)(=O)c2ccc3c(c2)C(C)(C)C(=O)N3C)cc1` (configuration not stated), the Potency result was “inactive”.

Regarding `C/C(=N\NC(N)=S)c1cccnc1`, the Potency was 15.8 µM (active). With `CCOc1cccc(NC(=O)C2CCCN(S(=O)(=O)c3ccc(OC)cc3)C2)c1` (configuration not stated) the entry was “inactive”; with `Cc1ccc(C(=O)Nc2cccc3ncccc23)cc1[N+](=O)[O-]`, “inactive”; with `Cc1cccc(NC(=O)CSc2nc3[nH]ncc3c(=O)[nH]2)c1`, “inactive”.

Take `COc1ccc(CNCCc2c[nH]c3ccccc23)cc1OC`: the Potency was 17.8 µM (active). With `COc1ccccc1CN1CCN(Cc2cc(OC)c(OC)cc2OC)CC1` the figure was 25.1 µM (active). For `COc1ccc(C2Oc3c(I)c(OC)cc(OC)c3CC2O)cc1OC` (configuration not stated), the Potency entry was “inactive”.

For the compound `COC(=O)c1ccccc1NC(=S)NC(=O)c1ccccc1F`, the Potency entry is “inactive”. The result for `Cc1cc(C)cc(N(CC(=O)NC2CCCC2)C(=O)CCC(=O)Nc2nccs2)c1` reads “inactive”; that for `CC1(C)Cc2ccccc2/C(=C/C(=O)c2ccccc2)N1`, “inactive”; that for `O=C(Nc1ccccc1)/C(=C\c1ccco1)NC(=O)c1ccco1`, “inactive”. With `CC(=O)NC1CCN(CC(=O)Nc2nccs2)CC1` the figure was 10 µM (active); with `Cc1ccc(OCc2n[nH]c(=S)n2-c2ccc(C)cc2)cc1`, “inactive”. The result for `N#Cc1c(-c2ccccc2)cc(-c2ccccc2)nc1SCC(=O)O` reads “inactive”; that for `CCCOc1ccc(-c2nc(N)n[nH]2)cc1`, “inactive”; that for `Cc1cccc(S(=O)(=O)N2CN(CC3CCCO3)c3nc4ccccc4nc32)c1` (configuration not stated), “inactive”. `CCOC(=O)C1(Cc2cccc(OC)c2)CCCN(C(=O)CCSC)C1` (configuration not stated): the Potency result is “inactive”. With `CC(NC(=O)Cn1cc(C(F)(F)F)cc(Cl)c1=O)c1ccccc1` (configuration not stated) the entry was “inactive”; with `CC/C(=N\NC(=O)c1c(C)nc2ccccn12)c1ccc(Cl)cc1`, “inactive”. `N#Cc1c(N2CCCCC2)nc(N)c2c(N)nc(SCC(=O)O)cc12`: the Potency was 12.6 µM (active).

(Values after PubChem BioAssay AID2451 (National Center for Advancing Translational Sciences (NCATS), 2010).)
